“And” between values parts separate entries of the source, which are not always exact repeats. Equal values may be shown once. Inconclusive results are not listed. A number with no mark means an inactive call. The source made the active and inactive calls. The call rests on the fitted dose curve; in most records, active means well fitted curve in the direction sought with a large enough effect; inconclusive means small, poorly fitted or top-dose-only effect, or another doubt; inactive means no such curve, though single readings can be large; an effect the other way counts as inactive or inconclusive.

Assay [1] deals with Cytochrome P450 3A7 (Homo sapiens) (UniProt P24462). In words: Cytochrome P450 family 3 subfamily A member 7 (CYP3A7) small molecule antagonists: luciferase biochemical qHTS assay (AID 1963596). Further: on the % scale 0 is the no-effect control and ±100 the full control effect; nearly all actives have a fitted effect of over 40% in size. In outline: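 Biochemical CYP3A7 activity measured with P450-Glo system: luciferin formed from proluciferin substrate in NADPH-driven reaction (1 h, room temperature) after 10 min compound preincubation. Signal in relative luminescence units.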
Sequence of Cytochrome P450 3A7 (Homo sapiens) (P24462 whole entry, looked up): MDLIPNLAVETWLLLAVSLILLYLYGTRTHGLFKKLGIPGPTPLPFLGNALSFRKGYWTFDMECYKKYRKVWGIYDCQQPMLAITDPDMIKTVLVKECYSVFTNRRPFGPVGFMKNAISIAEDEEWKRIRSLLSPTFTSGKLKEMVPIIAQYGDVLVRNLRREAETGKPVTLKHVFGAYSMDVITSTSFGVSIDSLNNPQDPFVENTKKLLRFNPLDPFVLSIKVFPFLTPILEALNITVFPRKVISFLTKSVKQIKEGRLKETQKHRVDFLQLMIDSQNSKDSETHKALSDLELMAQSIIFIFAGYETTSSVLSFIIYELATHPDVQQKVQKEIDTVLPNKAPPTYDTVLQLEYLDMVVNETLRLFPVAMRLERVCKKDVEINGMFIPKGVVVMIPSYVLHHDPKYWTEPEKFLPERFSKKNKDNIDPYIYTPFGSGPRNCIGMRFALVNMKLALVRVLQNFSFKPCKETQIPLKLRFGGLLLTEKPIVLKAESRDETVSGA
(In qHTS, concentration-response curves come from the screen itself.)

Assay [2] in a line: Viability qHTS for spleen associated tyrosine kinase inhibitor (SYKi) naive MV4-11 cells (AID 1963823). Further: nearly all actives have a fitted effect of over 40% in size. Further: potency means the concentration at half of the fitted maximal effect. In outline: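 Read-out: CellTiter-Glo luminescence. Exposure: 72 hr, 37 C, 5% CO2, 95% humidity. Cells: MV4-11 without SYK inhibitor history, 500/well, qHTS format.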
Assay [3] can be described thus: Viability qHTS for spleen associated tyrosine kinase inhibitor (SYKi) drug resistant MV4-11 cells (AID 1963824). Further: nearly all actives have a fitted effect of over 35% in size. Further: potency means the concentration at half of the fitted maximal effect. The gist of the method:
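SYK-inhibitor-resistant MV4-11 AML cells were seeded at 500 per well onto compound and cultured 72 hours (37 °C, 5% CO2). CellTiter-Glo was then added, and after 10 min at room temperature, luminescence gave viability.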

Assay [4] can be described thus: Cellular viability qHTS for adrenocortical cancer (ACC) cell line SW-13 (AID 1963989). Further: nearly all actives have a fitted effect of over 65% in size. Further: potency means the concentration at half of the fitted maximal effect.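 On activity (max response): cells grown in serum-free medium with ITS supplement; on the % scale 0 is the no-effect control and ±100 the full control effect.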 The settings on record: SW-13 ACC cells viability, CellTiter-Glo, 48 h; activity (max response): stronger effect = lower value. In outline:
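Compound titrations (up to 46 uM final, in DMSO) were applied to SW-13 cells for 48 h at 37C/5% CO2. Reading used CellTiter-Glo after 20 min at room temperature; fitted curves yielded IC50 and efficacy.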

Assay [5] can be described thus: Cellular viability qHTS for adrenocortical cancer (ACC) cell line NCI-H295R (AID 1963990). Further: nearly all actives have a fitted effect of over 60% in size. Further: potency means the concentration at half of the fitted maximal effect.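 On activity change, negative = viability loss: 0% = DMSO only wells and -100% = full killing with cytotoxic reference compound.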 The gist of the method: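 Readout: CellTiter-Glo luminescence, 20 min RT. Exposure: 48 h, 37C/5% CO2. Cells: NCI-H295R, ITS-DMEM serum-free. Range: up to 46 uM. Analysis: 4PL fit, IC50 plus efficacy.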

On to `Cc1cccc(-c2nn3c(c2-c2ccnc4ccc(C(N)=O)cc24)CCC3)n1`, for which the Potency result in assay [1], in assay [2], in assay [3] and in assay [5] was “inactive” in each case. In addition, the activity (max response) in assay [4] is 14.6%.

As to `COc1cc(C(=O)NCc2ccc(OCCN(C)C)cc2)cc(OC)c1OC`, the Potency entry in assay [1], in assay [2], in assay [3] and in assay [5] was “inactive” throughout. For the same compound, the activity (max response) in assay [4] is -6.7%.

With `CCCCCCCC/C=C\CCCCCCCCN`, the Potency result in assay [1], in assay [2], in assay [3] and in assay [5] was “inactive” in each case. Also, the activity (max response) in assay [4] was 7.78%.

For the compound `CN(C)CCOC(=O)COc1ccc(Cl)cc1`, the Potency result in assay [1], in assay [2], in assay [3] and in assay [5] was “inactive” each time. The activity (max response) in assay [4] was 4.85%.

For the compound `Cc1cccc(OCC(O)CNC(C)(C)C)c1C` (stereo not given), the Potency result in assay [1], in assay [2], in assay [3] and in assay [5] was “inactive” in each case. In assay [4], the activity (max response) is -1.22%.

On to `O=C(NCCN1CCOCC1)c1ccc(Cl)cc1`, for which the Potency result in assay [1], in assay [2], in assay [3] and in assay [5] was “inactive” throughout. The activity (max response) in assay [4] is 1.07%.

On to `COc1cc2c(NC3CCN(CC4CCCCC4)CC3)nc(N3CCCN(C(C)C)CC3)nc2cc1OCCCN1CCCCC1`, for which the Potency entry in assay [1] was “inactive”. For the same compound, the Potency in assay [2] is 2590 nM (active); in assay [3], 3.66 µM (active); in assay [4], 7080 nM (active); in assay [5] it was 22400 nM (active).

As for `CN1CCN(CC(=O)N2c3ccccc3C(=O)Nc3cccnc32)CC1`, in assay [1], the activity change, negative = inhibition is 12.3% [at 4.83 µM]. Also, the viability (% of control) in assay [2] was 98.6% [at 4.97 µM]. In assay [3], the viability, % of control was 96.6% [at 4.97 µM]. The activity (max response) in assay [4] was -3%. In assay [5], the activity change, negative = viability loss was -2.51% [at 3.81 µM].

Regarding `CCN(CC)C(=O)Nc1ccc(OCC(O)CNC(C)(C)C)c(C(C)=O)c1` (stereo not given), the Potency result in assay [1], in assay [2], in assay [3] and in assay [5] was “inactive” each time. For the same compound, in assay [4], the activity (max response) is 12%.

In the case of `CN(C)C1CCN(C(=O)c2ccc(NC(=O)Nc3ccc(-c4nc(N5CCOCC5)nc(N5CCOCC5)n4)cc3)cc2)CC1`, in assay [1], the Potency entry was “inactive”. Also, the Potency in assay [2] was 14.6 nM (active); in assay [3] it was 0.0184 µM (active); in assay [4], 251 nM (active); in assay [5], 2240 nM (active).

Turning to `O=C(Oc1ccccc1)c1ccccc1O`, the Potency entry in assay [1], in assay [2], in assay [3] and in assay [5] was “inactive” throughout. For the same compound, the activity (max response) in assay [4] is 1.95%.

Take `CCC1(c2ccccc2)C(=O)NCNC1=O`: the Potency entry in assay [1], in assay [2], in assay [3] and in assay [5] was “inactive” throughout. Also, the activity (max response) in assay [4] was 8.13% and -10.5%.

As to `Cc1ncc(COP(=O)(O)O)c(C=O)c1O`, the Potency result in assay [1], in assay [2], in assay [3] and in assay [5] was “inactive” each time. In assay [4], the activity (max response) was 7.84%.

In the case of `CCCNC(=O)NS(=O)(=O)c1ccc(Cl)cc1`, the Potency result in assay [1], in assay [2], in assay [3] and in assay [5] was “inactive” throughout. The activity (max response) in assay [4] is -2.41%.

For `C[C@@H]1CCC[C@H](C)N1`, the Potency result in assay [1], in assay [2], in assay [3] and in assay [5] was “inactive” throughout. Further, in assay [4], the activity (max response) was 4.32%.

With `COc1ccc(O)cc1`, the Potency entry in assay [1], in assay [2], in assay [3] and in assay [5] was “inactive” throughout. The activity (max response) in assay [4] is -1.22%.

As to `O=C(O)[C@H](O)[C@@H](O)[C@H](O[C@@H]1O[C@H](CO)[C@H](O)[C@H](O)[C@H]1O)[C@H](O)CO`, the Potency result in assay [1], in assay [2], in assay [3] and in assay [5] was “inactive” throughout. In addition, the activity (max response) in assay [4] was 9.39%.

`Oc1ccccc1-c1nnco1`: the Potency entry in assay [1], in assay [2], in assay [3] and in assay [5] was “inactive” each time. Further, the activity (max response) in assay [4] was 12.7%.

For the compound `NC(=O)COCCN1CCN(C(c2ccccc2)c2ccc(Cl)cc2)CC1` (stereo not given), the Potency result in assay [1], in assay [2], in assay [3] and in assay [5] was “inactive” in each case. Moreover, in assay [4], the activity (max response) is 0.82%.

On to `O=C(Nc1ccc(-c2ccnc(Nc3ccc(N4CCOCC4)cc3)n2)cc1)C1CCCN1` (stereo not given), for which the Potency result in assay [1] and in assay [5] was “inactive” each time. The Potency is 1660 nM (active) in assay [2]; 1.46 µM (active) and 2.35 µM (active) in assay [3]. Also, in assay [4], the activity (max response) was -0.397%.

In the case of `CC(C)CCCC(C)N` (stereo not given), the Potency result in assay [1], in assay [2], in assay [3] and in assay [5] was “inactive” each time. For the same compound, the activity (max response) in assay [4] is 3.28%.

On to `CCn1cc(C(=O)O)c(=O)c2cnc(N3CCCC3)nc21`, for which the activity change, negative = inhibition in assay [1] is 25.3% [at 11.5 µM]. For the same compound, the viability (% of control) in assay [2] is 74.1% [at 9.25 µM]. Besides, the viability, % of control in assay [3] is 103% [at 9.25 µM]. Besides, in assay [4], the activity (max response) is -7.72%. In assay [5], the activity change, negative = viability loss is -14.1% [at 9.17 µM].

Take `CC(O)CN(CCN(CC(C)O)CC(C)O)CC(C)O` (stereo not given): the Potency entry in assay [1], in assay [2], in assay [3] and in assay [5] was “inactive” throughout. For the same compound, the activity (max response) in assay [4] was 5.94%.

Regarding `OC[C@H]1O[C@H](O[C@]2(CCl)O[C@H](CCl)[C@@H](O)[C@@H]2O)[C@H](O)[C@@H](O)[C@H]1Cl`, the Potency entry in assay [1], in assay [2], in assay [3] and in assay [5] was “inactive” throughout. Also, the activity (max response) in assay [4] was -4.41%.

As to `CC(O)CCCCn1c(=O)c2c(ncn2C)n(C)c1=O` (stereo not given), the Potency result in assay [1], in assay [2], in assay [3] and in assay [5] was “inactive” in each case. For the same compound, the activity (max response) in assay [4] was 7.24%.

Consider `CC1(C)O[C@@H]2[C@@H](CO[C@@]3(COS(N)(=O)=O)OC(C)(C)O[C@@H]23)O1`, for which the Potency result in assay [1], in assay [2], in assay [3] and in assay [5] was “inactive” each time. Further, the activity (max response) in assay [4] is 9.55%.

With `NC(=O)N1c2ccccc2C=Cc2ccccc21`, the Potency result in assay [1], in assay [2], in assay [3] and in assay [5] was “inactive” throughout. The activity (max response) in assay [4] was 8.83%.

Turning to `Cc1cccc(C)c1NC(=O)CN1CCCCCC1`, the Potency entry in assay [1], in assay [2], in assay [3] and in assay [5] was “inactive” throughout. Besides, the activity (max response) in assay [4] is 6.22%.
